{"source": "the supplement of paper PMC11732987", "about": "“Enantioselective OTUD7B fragment discovery through chemoproteomics screening and high-throughput optimisation” (Communications Chemistry, 2025)", "experiment_in_all_cases": "log2 ratio of Biotin-Ahx-Ub-VS probe labelling (fragment/DMSO); higher = less target engagement (more negative = stronger competition), active = hit call of the paper (q ≤ 0.05, log2 ratio ≤ -1)", "details_in_all_cases": "compound concentration: 200 uM; treatment time: 3 h", "key": {"ALG13": {"target": "T1, ALG13 (UniProt Q9NP73)", "T1 sequence (whole entry)": "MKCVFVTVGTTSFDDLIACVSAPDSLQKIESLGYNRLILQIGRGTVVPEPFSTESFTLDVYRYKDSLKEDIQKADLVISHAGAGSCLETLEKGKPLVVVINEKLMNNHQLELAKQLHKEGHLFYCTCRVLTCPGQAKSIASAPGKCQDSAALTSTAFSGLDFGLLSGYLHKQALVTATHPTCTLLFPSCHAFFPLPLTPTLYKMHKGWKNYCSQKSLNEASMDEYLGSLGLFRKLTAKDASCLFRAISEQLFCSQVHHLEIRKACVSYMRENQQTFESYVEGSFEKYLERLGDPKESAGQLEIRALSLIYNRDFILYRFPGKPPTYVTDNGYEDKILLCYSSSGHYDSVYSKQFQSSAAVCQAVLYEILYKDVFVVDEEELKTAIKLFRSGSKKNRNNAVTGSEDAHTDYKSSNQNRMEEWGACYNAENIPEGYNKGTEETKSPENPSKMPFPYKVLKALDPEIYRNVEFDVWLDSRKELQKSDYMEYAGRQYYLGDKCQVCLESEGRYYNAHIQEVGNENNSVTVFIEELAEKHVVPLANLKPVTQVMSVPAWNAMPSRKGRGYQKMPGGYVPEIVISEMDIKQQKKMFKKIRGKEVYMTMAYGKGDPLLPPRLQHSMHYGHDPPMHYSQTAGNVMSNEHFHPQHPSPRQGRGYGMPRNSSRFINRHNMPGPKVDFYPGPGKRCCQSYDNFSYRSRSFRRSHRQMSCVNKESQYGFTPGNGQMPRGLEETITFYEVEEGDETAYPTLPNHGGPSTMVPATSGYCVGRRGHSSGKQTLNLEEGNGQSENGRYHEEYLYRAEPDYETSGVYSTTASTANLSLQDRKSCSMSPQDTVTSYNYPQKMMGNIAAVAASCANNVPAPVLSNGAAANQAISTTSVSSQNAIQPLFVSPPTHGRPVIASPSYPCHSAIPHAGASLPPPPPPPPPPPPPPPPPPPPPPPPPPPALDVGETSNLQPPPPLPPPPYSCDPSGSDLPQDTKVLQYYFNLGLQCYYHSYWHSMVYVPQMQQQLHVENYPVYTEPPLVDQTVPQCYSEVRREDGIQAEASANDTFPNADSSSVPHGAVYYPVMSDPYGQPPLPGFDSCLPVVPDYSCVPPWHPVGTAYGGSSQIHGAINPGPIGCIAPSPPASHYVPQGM", "procedure,_shortened": "(§1)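 Average log2 ratios of fragment over vehicle were obtained by unpaired t-test from global-median-normalised Spectronaut label-free quantities. Proteins with ≥2 unique peptides were included. HEK293T lysate (495 µg per sample) was treated in triplicate with fragment at 200 µM or vehicle for 3 h, then with Biotin-Ahx-Ub-VS at 0.5 µM final for 1 h, and labelled DUBs were NeutrAvidin-enriched and run by diaPASEF LC-MS/MS.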"}, "ATXN3": {"target": "ATXN3 (UniProt P54252)", "sequence (P54252 whole entry)": "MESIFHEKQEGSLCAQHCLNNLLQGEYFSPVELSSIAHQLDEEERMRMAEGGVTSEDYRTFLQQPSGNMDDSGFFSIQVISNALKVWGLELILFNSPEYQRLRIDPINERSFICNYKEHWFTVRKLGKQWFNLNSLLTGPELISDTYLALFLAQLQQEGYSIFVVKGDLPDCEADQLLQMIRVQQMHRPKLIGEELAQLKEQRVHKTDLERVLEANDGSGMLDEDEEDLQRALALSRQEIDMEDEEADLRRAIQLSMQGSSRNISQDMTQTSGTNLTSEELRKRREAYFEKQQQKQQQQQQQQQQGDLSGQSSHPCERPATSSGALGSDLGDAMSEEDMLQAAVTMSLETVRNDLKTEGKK", "procedure,_shortened": "as §1"}, "BAP1": {"target": "T2, BAP1 (UniProt Q92560)", "T2 sequence (whole entry)": "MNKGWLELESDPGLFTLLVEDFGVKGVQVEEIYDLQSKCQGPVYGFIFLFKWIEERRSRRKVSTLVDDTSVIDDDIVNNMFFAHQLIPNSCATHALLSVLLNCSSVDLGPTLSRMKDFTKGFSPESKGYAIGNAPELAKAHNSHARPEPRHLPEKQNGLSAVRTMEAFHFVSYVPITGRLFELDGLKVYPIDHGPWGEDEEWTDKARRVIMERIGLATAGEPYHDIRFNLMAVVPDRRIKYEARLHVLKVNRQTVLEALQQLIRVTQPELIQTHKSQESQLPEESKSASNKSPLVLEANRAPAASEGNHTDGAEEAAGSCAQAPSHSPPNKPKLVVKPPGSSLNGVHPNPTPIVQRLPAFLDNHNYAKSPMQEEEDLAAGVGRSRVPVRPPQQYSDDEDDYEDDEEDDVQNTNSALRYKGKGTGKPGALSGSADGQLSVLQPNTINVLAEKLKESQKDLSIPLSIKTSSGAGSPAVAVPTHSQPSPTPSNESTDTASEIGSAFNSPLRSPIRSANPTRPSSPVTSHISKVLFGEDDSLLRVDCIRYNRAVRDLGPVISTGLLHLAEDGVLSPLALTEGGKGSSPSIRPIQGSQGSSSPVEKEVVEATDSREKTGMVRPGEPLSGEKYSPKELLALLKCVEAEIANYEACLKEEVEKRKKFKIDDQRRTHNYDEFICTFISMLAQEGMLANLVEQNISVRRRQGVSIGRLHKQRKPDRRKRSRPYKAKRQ", "procedure,_shortened": "as §1"}, "EIF3F": {"target": "EIF3F (UniProt O00303)", "sequence (O00303 whole entry)": "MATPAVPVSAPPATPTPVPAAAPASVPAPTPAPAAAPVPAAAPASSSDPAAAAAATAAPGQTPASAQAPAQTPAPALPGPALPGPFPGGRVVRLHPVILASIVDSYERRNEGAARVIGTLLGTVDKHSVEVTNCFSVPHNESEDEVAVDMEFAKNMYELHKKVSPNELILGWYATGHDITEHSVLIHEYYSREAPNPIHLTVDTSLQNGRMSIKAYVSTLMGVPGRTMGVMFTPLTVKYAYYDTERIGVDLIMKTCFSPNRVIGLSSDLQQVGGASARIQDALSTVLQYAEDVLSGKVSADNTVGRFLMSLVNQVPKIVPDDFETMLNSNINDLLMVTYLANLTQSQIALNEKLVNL", "procedure,_shortened": "as §1"}, "EIF3H": {"target": "EIF3H (UniProt O15372)", "sequence (O15372 whole entry)": "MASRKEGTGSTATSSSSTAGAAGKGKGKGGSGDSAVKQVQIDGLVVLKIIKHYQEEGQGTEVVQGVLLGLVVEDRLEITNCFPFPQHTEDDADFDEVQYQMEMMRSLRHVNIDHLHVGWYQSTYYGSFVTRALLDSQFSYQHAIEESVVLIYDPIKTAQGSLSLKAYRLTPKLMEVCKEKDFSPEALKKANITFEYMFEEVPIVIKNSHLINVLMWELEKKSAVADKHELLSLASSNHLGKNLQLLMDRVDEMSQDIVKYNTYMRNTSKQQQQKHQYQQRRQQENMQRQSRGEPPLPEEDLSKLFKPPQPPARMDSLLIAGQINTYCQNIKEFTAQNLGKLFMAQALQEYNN", "procedure,_shortened": "as §1"}, "FAM105A": {"target": "T3, FAM105A (UniProt Q9NUU6)", "T3 sequence (whole entry)": "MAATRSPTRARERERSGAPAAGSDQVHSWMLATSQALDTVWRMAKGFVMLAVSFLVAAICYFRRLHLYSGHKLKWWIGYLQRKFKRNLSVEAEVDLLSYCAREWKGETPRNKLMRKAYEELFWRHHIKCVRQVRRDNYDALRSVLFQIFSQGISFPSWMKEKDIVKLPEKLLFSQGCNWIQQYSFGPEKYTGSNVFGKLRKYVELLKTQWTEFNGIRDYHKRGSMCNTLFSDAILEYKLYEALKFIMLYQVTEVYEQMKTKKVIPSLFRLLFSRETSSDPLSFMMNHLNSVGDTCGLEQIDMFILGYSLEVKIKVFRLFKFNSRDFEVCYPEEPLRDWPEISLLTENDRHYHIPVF", "procedure,_shortened": "as §1"}, "OTUB1": {"target": "OTUB1 (UniProt Q96FW1)", "sequence (Q96FW1 whole entry)": "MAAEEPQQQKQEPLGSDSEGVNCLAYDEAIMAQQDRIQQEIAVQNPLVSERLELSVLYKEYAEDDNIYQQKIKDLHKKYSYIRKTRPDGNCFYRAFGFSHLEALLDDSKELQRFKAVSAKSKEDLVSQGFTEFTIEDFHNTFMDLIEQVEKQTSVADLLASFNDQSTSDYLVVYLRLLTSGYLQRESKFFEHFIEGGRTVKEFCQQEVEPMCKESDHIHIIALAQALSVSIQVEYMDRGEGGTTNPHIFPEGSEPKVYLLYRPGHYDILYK", "procedure,_shortened": "as §1"}, "OTUD4": {"target": "T4, OTUD4 (UniProt Q01804)", "T4 sequence (whole entry)": "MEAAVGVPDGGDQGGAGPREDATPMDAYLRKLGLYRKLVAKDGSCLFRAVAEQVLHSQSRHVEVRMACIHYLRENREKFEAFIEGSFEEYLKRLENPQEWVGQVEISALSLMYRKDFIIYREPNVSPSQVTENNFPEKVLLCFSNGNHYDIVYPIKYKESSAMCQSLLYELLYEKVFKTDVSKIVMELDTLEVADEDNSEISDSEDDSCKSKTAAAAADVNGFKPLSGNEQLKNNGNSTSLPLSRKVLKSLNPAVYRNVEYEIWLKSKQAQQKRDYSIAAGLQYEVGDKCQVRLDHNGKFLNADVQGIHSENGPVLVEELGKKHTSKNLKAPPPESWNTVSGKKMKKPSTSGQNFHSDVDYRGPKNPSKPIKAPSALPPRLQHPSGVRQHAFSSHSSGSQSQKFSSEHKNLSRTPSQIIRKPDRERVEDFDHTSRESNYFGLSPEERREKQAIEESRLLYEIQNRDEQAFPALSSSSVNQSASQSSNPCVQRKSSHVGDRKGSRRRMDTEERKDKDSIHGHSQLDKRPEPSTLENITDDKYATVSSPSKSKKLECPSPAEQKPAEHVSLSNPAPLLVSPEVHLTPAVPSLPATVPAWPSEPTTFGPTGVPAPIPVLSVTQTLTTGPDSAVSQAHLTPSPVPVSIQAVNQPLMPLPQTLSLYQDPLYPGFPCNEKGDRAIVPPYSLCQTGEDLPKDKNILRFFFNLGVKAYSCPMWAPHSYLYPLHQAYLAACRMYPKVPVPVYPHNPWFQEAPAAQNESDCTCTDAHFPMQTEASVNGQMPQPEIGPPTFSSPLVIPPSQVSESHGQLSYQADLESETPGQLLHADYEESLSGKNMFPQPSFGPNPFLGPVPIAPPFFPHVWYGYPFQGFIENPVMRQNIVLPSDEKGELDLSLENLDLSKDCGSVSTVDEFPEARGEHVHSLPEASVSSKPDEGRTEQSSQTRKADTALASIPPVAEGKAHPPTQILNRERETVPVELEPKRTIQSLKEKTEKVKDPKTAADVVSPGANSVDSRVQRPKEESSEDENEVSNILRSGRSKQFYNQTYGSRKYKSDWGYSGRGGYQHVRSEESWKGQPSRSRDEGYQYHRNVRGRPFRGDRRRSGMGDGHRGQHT", "procedure,_shortened": "as §1"}, "OTUD5": {"target": "T5, OTUD5 (UniProt Q96G74)", "T5 sequence (whole entry)": "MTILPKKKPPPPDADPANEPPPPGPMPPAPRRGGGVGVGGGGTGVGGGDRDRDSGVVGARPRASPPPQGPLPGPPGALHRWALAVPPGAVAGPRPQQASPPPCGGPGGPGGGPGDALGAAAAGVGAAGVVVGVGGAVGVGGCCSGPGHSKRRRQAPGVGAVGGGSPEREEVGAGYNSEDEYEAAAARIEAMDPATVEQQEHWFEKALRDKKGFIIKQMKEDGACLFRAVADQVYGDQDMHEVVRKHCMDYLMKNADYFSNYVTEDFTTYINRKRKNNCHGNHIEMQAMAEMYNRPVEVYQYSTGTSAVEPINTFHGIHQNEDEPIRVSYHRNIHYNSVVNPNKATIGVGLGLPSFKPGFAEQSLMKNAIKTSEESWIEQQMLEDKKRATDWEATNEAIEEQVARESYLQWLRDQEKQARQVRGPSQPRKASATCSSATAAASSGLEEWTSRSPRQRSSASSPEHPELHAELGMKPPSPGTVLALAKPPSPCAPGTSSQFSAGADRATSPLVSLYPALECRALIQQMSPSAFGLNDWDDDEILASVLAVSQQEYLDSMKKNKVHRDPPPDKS", "procedure,_shortened": "as §1"}}, "note": "Unmarked numbers belong to inactive results.", "data": [{"smiles": "COc1ccc(C2CCCN2C(=O)CCl)c(OC)c1", "note": "(centres undefined)", "values": [{"measurement": "log2 ratio of Biotin-Ahx-Ub-VS probe labelling", "setting": "ALG13", "value": -0.266}, {"measurement": "log2 ratio of Biotin-Ahx-Ub-VS probe labelling", "setting": "ATXN3", "value": -0.54}, {"measurement": "log2 ratio of Biotin-Ahx-Ub-VS probe labelling", "setting": "BAP1", "value": "-3.55 (active)"}, {"measurement": "log2 ratio of Biotin-Ahx-Ub-VS probe labelling", "setting": "EIF3F", "value": -0.23}, {"measurement": "log2 ratio of Biotin-Ahx-Ub-VS probe labelling", "setting": "EIF3H", "value": -0.25}, {"measurement": "log2 ratio of Biotin-Ahx-Ub-VS probe labelling", "setting": "FAM105A", "value": 0.0093}, {"measurement": "log2 ratio of Biotin-Ahx-Ub-VS probe labelling", "setting": "OTUB1", "value": 0.0641}, {"measurement": "log2 ratio of Biotin-Ahx-Ub-VS probe labelling", "setting": "OTUD4", "value": 0.0731}, {"measurement": "log2 ratio of Biotin-Ahx-Ub-VS probe labelling", "setting": "OTUD5", "value": -0.185}]}]}
